{"source": "PubChem BioAssay AID588352", "about": "(The Scripps Research Institute Molecular Screening Center, 2011)", "note": "The whole screen tested about 360,000 compounds, of which about 620 (0.17%) were called active.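 How the source made its calls: active means inhibition above a per-campaign cutoff, the mean of all compounds plus 3 SD (cut at about 60% in these data); inactive means the rest.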 Only a selection was taken, and actives are over-represented in it overall."}
{"target": "Nuclear receptor coactivator 3 (Homo sapiens) (UniProt Q9Y6Q9)", "sequence (Q9Y6Q9 whole entry, looked up, the tested form may be a part)": "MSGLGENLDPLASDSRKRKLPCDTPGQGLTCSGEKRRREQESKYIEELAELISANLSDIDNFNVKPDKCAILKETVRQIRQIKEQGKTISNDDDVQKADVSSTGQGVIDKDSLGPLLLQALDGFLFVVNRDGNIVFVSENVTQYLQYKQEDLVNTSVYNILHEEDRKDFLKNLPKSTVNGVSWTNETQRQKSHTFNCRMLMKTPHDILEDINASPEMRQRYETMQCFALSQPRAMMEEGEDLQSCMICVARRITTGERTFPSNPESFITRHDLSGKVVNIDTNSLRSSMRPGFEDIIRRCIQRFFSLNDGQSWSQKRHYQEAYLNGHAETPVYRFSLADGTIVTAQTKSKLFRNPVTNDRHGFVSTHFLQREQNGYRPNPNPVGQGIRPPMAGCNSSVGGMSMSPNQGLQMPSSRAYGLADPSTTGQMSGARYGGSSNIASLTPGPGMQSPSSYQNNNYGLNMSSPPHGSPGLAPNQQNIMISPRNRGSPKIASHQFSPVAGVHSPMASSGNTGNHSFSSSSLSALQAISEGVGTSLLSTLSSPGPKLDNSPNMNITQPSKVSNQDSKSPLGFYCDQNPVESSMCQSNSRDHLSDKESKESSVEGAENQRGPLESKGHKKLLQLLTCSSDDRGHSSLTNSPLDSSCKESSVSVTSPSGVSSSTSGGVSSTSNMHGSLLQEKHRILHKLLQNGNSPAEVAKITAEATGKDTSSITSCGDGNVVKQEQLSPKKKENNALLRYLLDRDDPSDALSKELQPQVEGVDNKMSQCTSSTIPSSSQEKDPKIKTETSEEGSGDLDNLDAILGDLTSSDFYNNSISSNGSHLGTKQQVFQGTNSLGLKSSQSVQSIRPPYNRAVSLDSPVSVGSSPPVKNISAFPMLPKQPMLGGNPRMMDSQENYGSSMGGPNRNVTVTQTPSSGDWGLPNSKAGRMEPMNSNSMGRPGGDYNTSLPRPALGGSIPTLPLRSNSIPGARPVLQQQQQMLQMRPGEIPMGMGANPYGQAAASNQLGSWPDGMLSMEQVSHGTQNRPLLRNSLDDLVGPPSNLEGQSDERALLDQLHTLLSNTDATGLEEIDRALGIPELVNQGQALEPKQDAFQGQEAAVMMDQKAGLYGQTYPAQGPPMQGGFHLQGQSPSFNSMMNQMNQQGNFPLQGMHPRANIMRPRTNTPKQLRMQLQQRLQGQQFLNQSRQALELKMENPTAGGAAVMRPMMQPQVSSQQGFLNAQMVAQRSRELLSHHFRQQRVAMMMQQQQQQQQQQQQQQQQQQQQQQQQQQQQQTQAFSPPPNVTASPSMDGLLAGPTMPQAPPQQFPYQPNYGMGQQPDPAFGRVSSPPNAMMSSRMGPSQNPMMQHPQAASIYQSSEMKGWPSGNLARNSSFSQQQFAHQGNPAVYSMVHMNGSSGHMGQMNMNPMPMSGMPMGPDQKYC", "assay": "SRC3 coactivator transcriptional activity inhibitors, primary screen, cell-based, luminescence (AID 588352);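 further: 0% = DMSO-treated cells and 100% = gossypol-treated cells at 36 µM; higher means less SRC3-driven luciferase light from the GAL4 reporter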", "conditions": "HEK293 GAL4-SRC3 luciferase reporter, at 3.6 µM, active compounds read high"}
{"smiles": "CN(C)S(=O)(=O)c1ccc(Oc2ccc(S(=O)(=O)N(C)C)cc2)cc1", "inhibition": "25.9% (inactive)"}
{"smiles": "O=C(C1=C(O)C(=O)N(CCOCCO)C1c1ccccn1)c1cccs1", "note": "(centres undefined)", "inhibition": "3.48% (inactive)"}
{"smiles": "Cc1cccc(Cn2cnc3c(N)c(C)c(C)cc32)c1", "inhibition": "8.42% (inactive)"}
{"smiles": "CCCCCCCCn1c2c(c(=N)c3c1CCC3)CCCC2", "inhibition": "80% (active)"}
{"smiles": "CCOC1=C2[C@@H](CN(S(=O)(=O)c3ccc(C)cc3)[C@H]2c2ccccc2F)[C@H]2C(=O)N(Cc3ccccc3)C(=O)[C@H]2C1", "inhibition": "2.22% (inactive)"}
{"smiles": "COCc1cc(=O)n2[nH]c(C)c(-c3ccccc3)c2n1", "inhibition": "3.15% (inactive)"}
{"smiles": "CCN(Cc1ccccc1)C(=O)CN1C(=S)NC(C)(C)CC1C", "note": "(centres undefined)", "inhibition": "-5.54% (inactive)"}
{"smiles": "Cc1cc(C)nc(SCc2nnc(SCC(=O)OC3CCCCC3)o2)n1", "inhibition": "-10.7% (inactive)"}
{"smiles": "COc1ccc(OC)c(Nc2nc3ccccc3n3cnnc23)c1", "inhibition": "9.44% (inactive)"}
{"smiles": "Cc1cccc2cc(CN(C(=O)c3cccs3)c3ccccc3)c(=O)[nH]c12", "inhibition": "15.8% (inactive)"}
{"smiles": "CC(=O)c1c(C)c[nH]c1C", "inhibition": "11% (inactive)"}
{"smiles": "COc1ccccc1Cn1c(C)nnc1-c1cnn(C)c1N", "inhibition": "19.6% (inactive)"}
{"smiles": "COc1ccc2c(c1)c(=Cc1ccc(N(C)C)cc1)c1cc(-c3ccccc3)[n+](C)n12", "inhibition": "72.6% (active)"}
{"smiles": "Cc1ccsc1C(=O)OCC(=O)Nc1cccc(F)c1", "inhibition": "-16.2% (inactive)"}
{"smiles": "CC(C)OC(=O)c1cc(NC(=O)C2C3CCC(O3)C2C(=O)O)cc(C(=O)OC(C)C)c1", "note": "(centres undefined)", "inhibition": "6.46% (inactive)"}
{"smiles": "CC1CCCC(C)N1C(=O)COC(=O)COc1ccccc1C#N", "note": "(centres undefined)", "inhibition": "13.1% (inactive)"}
{"smiles": "O=c1[nH]n2c(=O)c3c([nH]c2c1N=Nc1ccccc1)CCC3", "inhibition": "-2.3% (inactive)"}
{"smiles": "COc1c(F)c(F)c(C(=O)O)c(Nc2ccccc2C)c1F", "inhibition": "3.91% (inactive)"}
{"smiles": "COc1ccc(S(=O)(=O)NCC(=O)NC2CC2)cc1OC", "inhibition": "-59% (inactive)"}
{"smiles": "Cc1nc(CNS(=O)(=O)c2ccc(Oc3ccccc3)cc2)cs1", "inhibition": "13.4% (inactive)"}
{"smiles": "Cc1cc2ncn(CCCCOc3ccccc3)c2cc1C", "inhibition": "-3.7% (inactive)"}
{"smiles": "O=C(Nc1ccon1)c1nc[nH]c1C(=O)NCc1ccccc1", "inhibition": "63% (active)"}
{"smiles": "Cc1ccsc1C(=O)OCC(=O)NCCc1ccccc1", "inhibition": "-54.7% (inactive)"}
{"smiles": "CC(C)(C)c1ccc(Oc2ccc(N)cc2)cc1", "inhibition": "82.3% (active)"}
{"smiles": "CCCCn1c(N)c(N(CCC(C)C)C(=O)CC2OC(=O)c3ccccc32)c(=O)[nH]c1=O", "note": "(centres undefined)", "inhibition": "12.2% (inactive)"}
{"smiles": "O=C(O)C1CCN(C(=O)OCc2ccccc2)CC1", "inhibition": "-70.7% (inactive)"}
{"smiles": "CCOc1cc(C2/C(=C(/O)c3ccc(S(=O)(=O)N4CCCCC4)cc3)C(=O)C(=O)N2CCOC)ccc1O", "note": "(centres undefined)", "inhibition": "-17.2% (inactive)"}
{"smiles": "COC(=O)/C=C(\\Oc1ccccc1)C1(O)CCCCC1", "inhibition": "9.01% (inactive)"}
{"smiles": "CCn1c(NC(=O)c2nn(C)cc2Br)nc2ccccc21", "inhibition": "9.26% (inactive)"}
{"smiles": "COc1cc(NC(=S)NNC(=O)CC(C)C)c(OC)cc1Cl", "inhibition": "17.8% (inactive)"}
{"smiles": "Cc1nc2nc(COc3ccccc3)[nH]n2c(=O)c1Cc1ccccc1", "inhibition": "-32.6% (inactive)"}
{"smiles": "CC(Sc1nnc(Cc2ccc([N+](=O)[O-])cc2)o1)C(N)=O", "note": "(centres undefined)", "inhibition": "-2.53% (inactive)"}
{"smiles": "CCN1/C(=C\\c2ccc3ccccc3[n+]2CC)Sc2cc(C)ccc21", "inhibition": "64.7% (active)"}
{"smiles": "Cc1ccc(S(=O)(=O)NCC(=O)N(CC(=O)NC2CCCCC2)Cc2ccco2)cc1", "inhibition": "12.3% (inactive)"}
{"smiles": "CCNC(=O)C1(C)CCCN1C(=O)c1ccc(N(C)C)cc1", "note": "(centres undefined)", "inhibition": "-7.5% (inactive)"}
{"smiles": "Cn1c(CC(=O)Nc2ccc(F)cc2)nnc1SCC(=O)NC1CCCCC1", "inhibition": "-3.83% (inactive)"}
{"smiles": "Cc1ccc(C(=O)NNC(=O)OC(C)(C)C)c(Cl)c1", "inhibition": "-22.3% (inactive)"}
{"smiles": "COc1ccc(C(CNC(=O)c2cccc(S(=O)(=O)Nc3ccc(Br)cc3)c2)N(C)C)cc1", "note": "(centres undefined)", "inhibition": "1.78% (inactive)"}
{"smiles": "CCn1ncc(CNC(=O)C2(C)CC2(Br)Br)c1C", "note": "(centres undefined)", "inhibition": "-0.54% (inactive)"}
{"smiles": "COc1ccc(-n2c(C)csc2=S)cc1", "inhibition": "-12.6% (inactive)"}
{"smiles": "C=CCN(c1ccc(Cl)cc1)S(=O)(=O)c1cccc(C(=O)OCC(=O)N(C)C)c1", "inhibition": "16.1% (inactive)"}
{"smiles": "Cc1ccc(OC(=O)c2ccccc2C(=O)OCC(F)(F)C(F)F)cc1", "inhibition": "12% (inactive)"}
{"smiles": "Cc1ccsc1C(=O)OCC(=O)c1cc(C)n(CC2CCCO2)c1C", "note": "(centres undefined)", "inhibition": "80.6% (active)"}
{"smiles": "N#Cc1ccccc1S(=O)(=O)N1CCN(C(=O)c2cc(-c3ccccc3)nn2-c2ccccc2)CC1", "inhibition": "4.59% (inactive)"}
{"smiles": "CCc1nc2ccc(C(=O)NCc3ccc(OC)cc3)cn2c1N(CC)Cc1cccc(Br)c1", "inhibition": "0.61% (inactive)"}
{"smiles": "Nc1cccc2c1C(=O)N(Cc1nnc(-c3ccccc3Br)o1)C2=O", "inhibition": "7.44% (inactive)"}
{"smiles": "Cc1noc(C)c1C(=O)N1CCC1(C)C(=O)NS(=O)(=O)c1ccc(C#N)cc1", "note": "(centres undefined)", "inhibition": "-19.1% (inactive)"}
{"smiles": "C/C=C(/C)C(=O)O[C@@H]1c2cc3c(c4c2[C@@]2(CO4)C(=O)C(OC)=C(OC)C=C2C[C@@H](C)[C@H]1C)OCO3", "inhibition": "-4.38% (inactive)"}
{"smiles": "CC(C)c1cc(C(N)=O)c(NC(=O)c2cccc(COc3ccc(Br)cc3)c2)s1", "inhibition": "-149% (inactive)"}
{"smiles": "COc1ccc(C(=O)Nc2ccc(C3(C#N)CCCC3)cc2)cc1OC", "inhibition": "-41% (inactive)"}
{"smiles": "Cc1cccc(-[n+]2c(-c3cccc(Br)c3)[nH]c3nc4ccccc4nc32)c1", "inhibition": "18.1% (inactive)"}
{"smiles": "COc1cc(OC)cc(-c2c(-c3cccs3)c3cc(-c4ccc(OC)cc4F)ccc3n2C)c1", "inhibition": "-12.6% (inactive)"}
{"smiles": "COC(=O)CN1C(=O)[C@H]2[C@@H](C3CC3)N3C(=O)CN(Cc4ccc(-c5ccccc5)cc4)C(=O)[C@@]3(Cc3ccccc3)[C@H]2C1=O", "inhibition": "9.14% (inactive)"}
{"smiles": "COc1ccc(-c2nc(N)ncc2-c2ccc(Cl)cc2)c(O)c1", "inhibition": "1.54% (inactive)"}
